Activation factor and activity change, negative = activation data for 42 molecules are collected here from PubChem BioAssay AID434970 (Sanford-Burnham Center for Chemical Genomics, 2010).

The campaign covered roughly 11,000 compounds. About 310 (2.8%) were called active. Rule as the data show it: active = activity change below about -85%; inactive = the rest. Shown is part of a subset that was picked to be rich in actives.

The test system of the assay is intestinal alkaline phosphatase [Mus musculus]. Briefly: mouse intestinal phosphatase enzyme activation – biochemical, luminescence, single concentration, confirmation (AID 434970). The note with it: purified mouse IAP, CDP-Star luminescence, 30 min, at 10 µM; activation factor: measured here: IAP activation factor, stronger effect = higher value; activity change, negative = activation: stronger effect = lower value.
Turning to `CCN(CC)S(=O)(=O)c1ccc(NC(=O)Cn2c(=O)sc3ccccc32)cc1`, the activation factor is 1.31 and the activity change, negative = activation is -30.9% (inactive).

On to `COc1ccc(Cl)cc1N1C(=O)[C@@H]2C(c3cccc(OC)c3OC)=NO[C@@H]2C1=O`, for which the activation factor was 1 and the activity change, negative = activation is 0.05% (inactive).

With `O=c1[nH]c2ccc(S(=O)(=O)Nc3ccc(-c4nnc5n4CCCCC5)cc3)cc2o1`, the activation factor came to 0.87 and the activity change, negative = activation is 13% (inactive).

For `Cc1cccc(Cn2cnc3c(NS(C)(=O)=O)c(C)c(C)cc32)c1`, the activation factor worked out at 1.13 and the activity change, negative = activation is -12.6% (inactive).

Take `O=C1Nc2ccccc2C(O)(C(=O)NC2CC2)N1c1ccc(Cl)c(Cl)c1` (centres undefined): the activation factor was 0.911 and the activity change, negative = activation was 8.85% (inactive).

Take `O=C(Nc1ccc(Cl)cc1)N[C@@H]1c2c(ccc3ccccc23)OC[C@@H]1CO`: the activation factor turned out to be 4.85 and the activity change, negative = activation was -385% (active).

Regarding `CC[C@H](C)Cc1cn([C@@H](CCCCNC(=O)OC(C)(C)C)C(=O)NCCCCCCCCCCC(=O)N2CCN(C(=O)OC(C)(C)C)CC2)nn1`, the activation factor turned out to be 1.57 and the activity change, negative = activation is -56.9% (inactive).

As for `O=C(NCC1CCN(c2ccc(S(=O)(=O)N3CCOCC3)cc2)CC1)Nc1ccccc1`, the activation factor came out at 1.77 and the activity change, negative = activation is -77.3% (inactive).

`CCCC1C2C(=O)N(c3ccccc3OCC)C(=O)C2ON1c1ccccc1` (centres undefined): the activation factor turned out to be 1.1 and the activity change, negative = activation was -9.6% (inactive).

Take `CCN1CCN(C(=O)CN(c2ccccc2C)S(C)(=O)=O)CC1`: the activation factor was 1.04 and the activity change, negative = activation was -3.5% (inactive).

For `CC[C@@H]1C(c2cccc(C)c2)=NN(c2ccccc2)[C@H]1C(=O)N1CCOC1=O`, the activation factor turned out to be 1.14 and the activity change, negative = activation was -14.2% (inactive).

As to `O=C(CN1C(=O)C2CC=CCC2C1=O)Nc1ccc(S(=O)(=O)NC2=NCCCCC2)cc1` (centres undefined), the activation factor was determined as 0.903 and the activity change, negative = activation was 9.65% (inactive).

On to `Cc1ccc(NC(=O)Nc2cc(S(=O)(=O)N(C)C)ccc2C)cc1`, for which the activation factor came to 1.84 and the activity change, negative = activation was -83.7% (inactive).

`Cc1cc(NC(=O)C2CCN(S(=O)(=O)c3cnc[nH]3)CC2)ccc1Br`: the activation factor was found to be 0.935 and the activity change, negative = activation was 6.5% (inactive).

Consider `Cc1ccc(NC(=O)NCCCc2ccccc2)cc1`, for which the activation factor is 1.29 and the activity change, negative = activation was -28.6% (inactive).

As to `CC(C)(C)N(C(=O)Cn1nnc(-c2ccc(F)cc2)n1)C(C(=O)NC1CCCC1)c1ccncc1` (centres undefined), the activation factor was determined as 0.935 and the activity change, negative = activation was 6.5% (inactive).

In the case of `Cc1ccc(C)c(N2CCN(C(=O)CCc3nc(-c4ccc(Br)cc4)no3)CC2)c1`, the activation factor is 1.04 and the activity change, negative = activation is -4.15% (inactive).

For `CC(=O)NC1CC2CCCC(C1)N2CC(=O)Nc1ccccc1` (centres undefined), the activation factor is 1.09 and the activity change, negative = activation is -9.05% (inactive).

For the molecule `CC(C)=CCC/C(C)=C/CNC(=O)C[C@H]1C[C@H](C(=O)N(C(C)C)C(C)C)[C@@]2(C)c3[nH]c4cc(-c5ccco5)ccc4c3CCN2C1=O`, the activation factor is 1.39 and the activity change, negative = activation is -39.4% (inactive).

`Cc1ccc(C)c(CN2CCC(CNC(=O)Nc3ccc(Cl)cc3)CC2)c1`: the activation factor is 2.23 and the activity change, negative = activation was -123% (active).

As to `Cc1cccc(NC(=S)NC(C)CCc2ccccc2)c1` (centres undefined), the activation factor was 1.15 and the activity change, negative = activation is -14.6% (inactive).

In the case of `O=C(NNc1cccc(Cl)n1)Nc1ccccc1`, the activation factor came out at 0.964 and the activity change, negative = activation is 3.55% (inactive).

Take `O=C(Nc1cccc(Cl)c1)Nc1ccc2c(c1)OCO2`: the activation factor amounted to 2.46 and the activity change, negative = activation is -146% (active).

Take `C#CCOCCOCCOCCNc1nc(N2CCN(C(=O)CCCCCCCCCCNC(=O)Cn3cc(CCCCCN)nn3)CC2)nc(N2CCN(C(=O)CCCCCCCCCCNC(=O)[C@H]([C@@H](C)CC)n3cc(CCCCN=C(N)N)nn3)CC2)n1`: the activation factor was found to be 10 and the activity change, negative = activation is -904% (active).

As to `O=C(Nc1cccc(-c2cccc(F)c2)c1)C1CCN(Cc2ccc(CO)o2)CC1`, the activation factor is 1.64 and the activity change, negative = activation was -64.3% (inactive).

Take `COc1ccc(CN2CC[C@H]3C=CC[C@@H](C(=O)Nc4ccc(Cl)c(C(F)(F)F)c4)[C@H]3C2=O)cc1OC`: the activation factor came out at 2.85 and the activity change, negative = activation is -185% (active).

In the case of `COc1cccc(NC(=O)Nc2ccc3c(c2)CCC3)c1`, the activation factor is 2.9 and the activity change, negative = activation is -190% (active).

Regarding `Cc1ccc(C(=O)N2CCOCC2)cc1Cl`, the activation factor came to 0.984 and the activity change, negative = activation was 1.65% (inactive).

On to `Cc1cc(C)cc(NC(=O)NC2CCN(CC(=O)Nc3cccc(Cl)c3C)CC2)c1`, for which the activation factor stood at 1.68 and the activity change, negative = activation was -68.1% (inactive).

Turning to `CCN1CCN(CCC(=O)Nc2cccc(OC)c2)CC1`, the activation factor was 0.925 and the activity change, negative = activation was 7.45% (inactive).

For the molecule `COCCCNC(=O)C[C@H]1C[C@H](C(=O)N2CCCCC2)[C@@]2(CCc3ccccc3)c3[nH]c4ccc(Cl)cc4c3CCN2C1=O`, the activation factor came to 1.2 and the activity change, negative = activation is -19.7% (inactive).

As to `O=C(CCCC(=O)N(CC(=O)NC1CCCCC1)Cc1ccccc1)Nc1ccccn1`, the activation factor was 1.16 and the activity change, negative = activation was -15.6% (inactive).

Consider `FC(F)Sc1ccc(NC(=S)NC(c2ccccc2)c2ccccc2)cc1`, for which the activation factor came out at 3.77 and the activity change, negative = activation was -277% (active).

`COc1cccc(C(=O)NC2CC3CCCC(C2)N3CC(=O)Nc2ccc(N(C)C)cc2)c1` (centres undefined): the activation factor was 0.99 and the activity change, negative = activation is 1% (inactive).

For the molecule `Cc1onc(-c2ccccc2)c1C(=O)NCc1ccccn1`, the activation factor was 0.956 and the activity change, negative = activation is 4.35% (inactive).

Take `Cc1ccc(-c2nn3c(C)nnc3s2)cc1NC(=O)c1ccc(-c2cccc(Cl)c2)o1`: the activation factor worked out at 0.849 and the activity change, negative = activation is 15.2% (inactive).

As for `COCC(C)NCc1cccc(OC)c1OC` (centres undefined), the activation factor came out at 1.14 and the activity change, negative = activation is -14.2% (inactive).

Take `C[C@]12c3[nH]c4cc(-c5ccco5)ccc4c3CCN1C(=O)[C@@H](CC(=O)NCCN1CCOCC1)C[C@@H]2C(=O)N1CCOCC1`: the activation factor was found to be 0.997 and the activity change, negative = activation was 0.25% (inactive).

As for `CC1CCN(C(=O)c2ccc(NC(=O)C3CCCO3)cc2)CC1` (centres undefined), the activation factor was 1.06 and the activity change, negative = activation is -5.95% (inactive).

In the case of `FC(F)(F)c1ccc(NC(=S)NCc2ccccc2)cc1`, the activation factor stood at 1.41 and the activity change, negative = activation is -41% (inactive).

Take `C#CCOCCOCCOCCNc1nc(N2CCN(C(=O)CCCCCCCCCCNC(=O)[C@H]([C@@H](C)CC)n3cc(CCCCCN)nn3)CC2)nc(N2CCN(C(=O)CCCCCCCCCCNC(=O)[C@@H]([C@H](C)O)n3cc(C)nn3)CC2)n1`: the activation factor came to 4.1 and the activity change, negative = activation is -310% (active).

As to `COc1ccc2c(CC(=O)OCC(=O)N3CCc4ccccc43)coc2c1`, the activation factor was found to be 0.935 and the activity change, negative = activation is 6.5% (inactive).
